# Results: ChEMBL document CHEMBL3988442, “University of Dundee, Small-Polar-MMV Screening Library” (2021)
# Hit rate of the full screen: of about 48,000 compounds, about 13,000 (27%) showed an effect of 50% or more. Some of the results follow.
# Test system: Wolbachia pipientis
# Test: Anti-Wolbachia Cell-Based Screen
# Format: functional
# Parameters: scale not given: in the data most compounds retested in dose-response had high values
# Details: 5 µM
row,SMILES,Percent Effect [%]
1,Cc1cccc(-c2noc(CN3CCn4c(nnc4C4CC4)C3)n2)c1,-14.41
2,Cc1nc(C)n(CC2CCCN2Cc2ncc(-c3ccccc3)o2)n1 (configuration not stated),119.8
3,CCS(=O)(=O)c1ncc(CN(C)Cc2ccccc2OC)n1CCOC,-30.57
4,Cc1ccc(C(=O)N(Cc2ccccc2F)C2CC2)c(=O)[nH]1,-1.047
5,Cn1nccc1-c1ncc2c(c1C(=O)O)CCN(Cc1ccncc1)C2.O=C(O)C(F)(F)F.O=C(O)C(F)(F)F,-6.643
6,COCCn1cnc2ccc(NC(=O)CCCn3cccn3)cc2c1=O,181
7,COC(=O)[C@@H]1CN(S(=O)(=O)c2ccccc2)CCN1S(C)(=O)=O,-4.195
8,COc1ccc(-c2nnc(C(C)N3CCOC(C)(C)C3)o2)cc1 (configuration not stated),-4.024
9,Cc1ccc(CN2C[C@@H](C(=O)O)[C@H](c3cccnc3)C2)s1,-1.112
10,O=C(O)C(F)(F)F.O=C(O)C(F)(F)F.O=c1ccc2c(n1Cc1cccnc1)CCN(CC1CCOC1)CC2 (configuration not stated),-12.29
11,Cc1ccc(S(=O)(=O)NCc2[nH]ncc2Br)cc1C,-4.089
12,Nc1nc(C2CCN(C(=O)c3cnco3)CC2)cs1,114.6
13,O=C1Nc2ccccc2/C1=C1\CCCCCN1,122.1
14,CC(C)(C)c1cn(C2CCN(C(=O)c3cncnc3)CC2)nn1,8.941
15,O=C1CCCN1C1CCCN(CCOc2ccc(F)cc2)C1 (configuration not stated),-5.922
16,Cc1noc(C)c1CN1CCCC(CN(C(=O)OC(C)(C)C)C(C)C)C1 (configuration not stated),-2.017
17,CNc1cncc(C2CCN(C(=O)c3cnco3)CC2)n1,87.6
18,OCCc1cc(CC2(NCc3ccc(C(F)(F)F)cc3)COC2)no1,1.711
19,Cn1cc(S(=O)(=O)Nc2c(F)cccc2N2CCCC2)cn1,-10.22
20,CN(C)Cc1ccnc(C2CCCN2Cc2ccc3ncccc3c2)n1 (configuration not stated),102.5
21,CNC(=O)C1(CCCc2ccncc2)CCN1.O=C(O)C(F)(F)F (configuration not stated),127.6
22,Cc1ccc(CNC(=O)N2CCN(S(C)(=O)=O)CC2)n1C,-9

row,SMILES,Percent Effect [%]
1,Cc1noc(C)c1CNc1cc(N2CCCC2CO)ncn1 (configuration not stated),-3.514
2,COCCn1/c(=N\C(=O)CN(C)S(C)(=O)=O)sc2cc(Cl)ccc21,-11.47
3,COc1cccc2c1OCC(NC(=O)NCCc1ccccn1)C2 (configuration not stated),120.5
4,CCN(Cc1ccncc1)Cc1c[nH]nc1-c1ccc(F)cc1,-6.114
5,CCCn1nc2c(cc1=O)CN(CCCN1CCCC1=O)CC2,-4.188
6,Cc1nccn1CCCNC(=O)C1CCCCN1Cc1ccncc1 (configuration not stated),-5.862
7,CNc1cc(C2CCCN2C(=O)c2ccc(=O)[nH]n2)ccn1.O=CO (configuration not stated),167.7
8,Cn1c(C(F)(F)F)nn(CCNC(=O)c2nc3ccccc3s2)c1=O,-27.26
9,CSCCC(NC(N)=O)C(=O)NCc1c(C)nn(-c2ccccc2)c1C (configuration not stated),-8.181
10,CC[C@H](C)[C@H](NC(=O)Cc1csc(-c2cccc(Cl)c2)n1)C(=O)O,-0.2804
11,COc1ccc([C@@H]2CN(c3cc(C(=O)O)ccn3)C[C@H]2N(C)C)cc1,-11.81
12,Cc1nc(N2CCOCC2)nc2c1CCN(c1nccs1)CC2,1.797
13,Cc1nc(C(=O)N2CCN(C(=O)C3CCC3)[C@@H]3CS(=O)(=O)C[C@@H]32)cs1,7.717
14,N#Cc1ccc(C(=O)N2CCCC3(C=Cc4ccccc4O3)CC2)cn1 (configuration not stated),6.705
15,O=C(C1CC1)N1CC[C@H](c2nc3ccccc3o2)C1,7.952
16,COc1ccc(NC(=O)CSc2nncn2-n2cccc2)c(OC)c1,89.78
17,CC(C)=CCNC1CCCN(c2ccc(C)nn2)C1 (configuration not stated),-19.9
18,Cc1oncc1C(=O)N1CCC2(CCN(Cc3ccccn3)C2=O)C1 (configuration not stated),-15.28
19,Cc1nc(CN2C(=O)C[C@@H]3[C@@H]2CCN3CC2CCOCC2)cs1.O=C(O)C(F)(F)F,145.4
20,CN(C)S(=O)(=O)N1CCC(Oc2ccccn2)CC1,-12.57
21,COc1cccc2c1OCC(NCc1cnn(-c3ccccc3F)c1)C2 (configuration not stated),-11.75
22,O=C(O)C(F)(F)F.O=C([C@H]1CC[C@@H]2[C@@H](CCN2Cc2nccs2)O1)N1CCCCO1,-6.039

row,SMILES,Percent Effect [%]
1,COc1ccccc1CN(C)c1nc2c(cnn2C)c(=O)[nH]1,-4.184
2,Cn1c(-c2ccc(F)cc2)cn2cc(C(=O)N3CCC(N)C3)nc2c1=O (configuration not stated),-3.321
3,O=C(O)C(F)(F)F.O=C(c1cccnc1)N1CCCC2(CCN(c3ccsc3)C2=O)C1 (configuration not stated),9.95
4,Cc1nc(C(=O)N2CCCCC2c2ccc(CN(C)C)cc2)c(C)o1 (configuration not stated),-1.477
5,COc1ccc(NC(=O)CSc2nc(C)cc(C)n2)cn1,9.531
6,COCC(O)CN1CCC(=O)N(Cc2ccco2)Cc2ccccc21 (configuration not stated),86.65
7,COc1ccc(Cc2ncc3c(n2)CN(C(=O)CO)C3)cc1,-17.5
8,CCc1nc(CNC(=O)C2CCC(=O)N(Cc3ccccc3F)C2)no1 (configuration not stated),-29.1
9,Cc1noc(C)c1CN1Cc2cn(C)nc2C(COCC2CC2)C1.O=C(O)C(F)(F)F.O=C(O)C(F)(F)F (configuration not stated),0.03565
10,CCc1c(C)nn2c(O)cc(C3CCN(C(=O)C4CC4)C3)nc12 (configuration not stated),96.58
11,Cc1nnc(CN(C)S(=O)(=O)c2ccc(Br)cc2Cl)n1C,5.813
12,CN(CCn1cccn1)S(=O)(=O)c1cccc(F)c1C#N,-19.52
13,CC(C)(C)c1ncc(C(=O)N2CCN(C(=O)c3ccc[nH]3)CC2)c(O)n1,-10.28
14,CCC(=O)N1CCN(CCn2cccn2)c2ncccc2C1.O=C(O)C(F)(F)F,88.49
15,CC(C)Oc1ccc(C(=O)N2CC[C@H](O)[C@@H](n3ccnc3)CC2)cc1,122.3
16,CC(NC(=O)c1cc2n(n1)CCCN(C)C2)c1cn2ncsc2n1 (configuration not stated),2.374
17,Cc1nccc(-c2ccccc2)c1C(=O)N1CCC2(CN(C)C(=O)O2)C1 (configuration not stated),-8.281
18,CN(C)[C@@H]1CCN(C(=O)c2ccco2)[C@H]1Cc1cnn(C)c1.O=C(O)C(F)(F)F,-8.002
19,Cc1ccc(-c2cc(C)nc(C3CCCN3S(C)(=O)=O)n2)cc1 (configuration not stated),112.5
20,Cn1ccnc1C(=O)NC[C@@H]1OC[C@H]2CN(S(C)(=O)=O)CC[C@H]21,-19.48
21,CCc1ncncc1C(=O)NC1CCc2nc(C)cn2C1 (configuration not stated),106.8
22,COc1cccc(CC(=O)NCCc2nnc3n2CCCCC3)c1,-1.985

row,SMILES,Percent Effect [%]
1,O=C(c1cccc(S(=O)(=O)NCCc2ccccn2)c1)N1CCOCC1,-3.428
2,CCn1nnc2c1C(COCCN(C)C)CN(S(=O)(=O)CC)C2.O=C(O)C(F)(F)F (configuration not stated),-14.6
3,CCOCCCC(=O)NCc1ccc(N2CCCCC2)cc1,1.636
4,Cc1oncc1C(=O)NCC(c1ccccc1Cl)N1CCOCC1 (configuration not stated),10.8
5,CCC(C)NC(=O)CS(=O)(=O)Cc1nc(-c2cccs2)no1 (configuration not stated),8.727
6,O=C(O)C(F)(F)F.O=C1CC[C@]2(CC[C@@H](NCc3ccc4c(c3)OCO4)CC2)N1,-34.14
7,CC(O)CN1CCN(C(=O)c2ccc3c(c2)COC3)CC1 (configuration not stated),-5.873
8,O=C(CCc1nccs1)N1CCCC(n2cccn2)C1 (configuration not stated),73.36
9,C1CC1c1nsc(N2CCN(C3CC3)CC2)n1,-1.801
10,CCCc1nnc(N2CCC(N3CCCC3)CC2)o1,13.58
11,Cc1cc(C)n(Cc2ccc(-c3noc(C(=O)NC[C@@H](C)O)n3)cc2)n1,107.8
12,Cn1cc(C(=O)Nc2cccc(-c3ccc4c(c3)CCO4)n2)ccc1=O,14
13,COc1ccccc1-c1cc(C(=O)N(C)C)c2cnn(C)c2n1,108
14,CC(=O)N1CCCC1c1nc(CN(C)C(=O)C(C)C)cc(N(C)C)n1 (configuration not stated),95.56
15,CC(C)(O)CN1CCN(C(=O)c2cccnc2O)CC1,-5.606
16,O=S(=O)(NCC1CCN(c2cnccn2)CC1)c1c(F)cccc1F,-13.03
17,Cc1c(C(=O)NCCC(=O)N2CCOCC2)oc2c(C)cccc12,-0.1879
18,CC(C)N(C)CC(=O)Nc1ccc(-n2ccc(C(N)=O)n2)cc1,-7.566
19,COc1ccc2c(c1)CCN(CCC(=O)NC1CCCCC1)CC2,-10.31
20,CN(Cc1cnn(C)c1)C(=O)C1COc2ccccc2C1 (configuration not stated),-7.691
21,Cc1ccnc(OC[C@]23COC[C@H]2CN(C(=O)c2ncccn2)C3)n1,94.44
22,Cc1ccc(CN2CCc3c(nnn3C)C2COCc2ccccc2)s1.O=C(O)C(F)(F)F (configuration not stated),-9.551

row,SMILES,Percent Effect [%]
1,CCOc1cccc(CN(Cc2cnn(C)c2)CC(C)C)c1O,5.177
2,COCCOC[C@]1(CNCc2ccc(OC)cc2)C[C@@H](O)[C@@H](O)C1.Cl,6.755
3,CSC(C)C(=O)NCc1ccc(-n2cncn2)nc1 (configuration not stated),-9.599
4,O=C(NCC(O)c1ccsc1)Nc1cccs1 (configuration not stated),136.4
5,CCN(CC)S(=O)(=O)N1CCCC(c2nccn2Cc2ccncc2)C1 (configuration not stated),6.265
6,COCC(=O)Nc1ccc([C@@H](O)[C@H]2COCC(=O)N2C)cc1,-3.081
7,CCn1c(C)cc(C(=O)NCc2cccc(NS(C)(=O)=O)c2)c1C,-5.652
8,CC(C)(C)c1n[nH]cc1CNCC1CCN(C2CC2)C1.Cl (configuration not stated),3.787
9,Cn1ccnc1CN1CCN(CC(=O)NCC(F)(F)F)CC1,1.598
10,CCc1nc(CN2CCCN(C(=O)COC(C)C)CC2)cs1,23.5
11,CCC(=O)N1CCCC(c2ncc3c(n2)CCN(C)C3)C1 (configuration not stated),111.8
12,CC1=C[C@@H](CNS(C)(=O)=O)[C@H](C(C)C)C[C@H]1CC(=O)NCCN(C)C,5.044
13,Cc1nn(CC(=O)O)c(C)c1NS(=O)(=O)c1cccc2ccccc12,85.86
14,Cc1ncc(CN2CCc3c(nc(-c4ccccn4)[nH]c3=O)C2)n1C,100.8
15,CCN(CC1CCOC1)C(=O)c1nc(-c2ccco2)sc1C (configuration not stated),14.29
16,N#CC1CCCN(c2ncnc3c2CCN(Cc2ccccc2)CC3)C1 (configuration not stated),115
17,CCc1nnc2n1CCN(Cc1nc(-c3ccoc3)no1)C2,-0.9507
18,COc1cc(C2CC(=O)c3c(O)cc(O)cc3O2)ccc1O (configuration not stated),4.847
19,Cc1cccc2c1CCN(c1cc(N3CCCC3CO)ncn1)C2 (configuration not stated),1.096
